Each structure is given as a SMILES string. Records with an inconclusive call do not appear. Entries that show only a call come without a potency. Activity calls are given as the source filed them. Unless noted, the call rests on the fitted dose curve; in most records, active means well fitted curve in the direction sought with a large enough effect in the repeat runs; inconclusive means weak or mixed curves; inactive means no such curve, though single readings can be large; an effect the other way counts as inactive or inconclusive.

Tested on in the first assay: not listed separately
Description: qHTS assay to identify small molecule agonists of the estrogen receptor beta (ER-beta) signaling pathway - cell viability counter screen (AID 1259380). Further: nearly all actives have a fitted effect of over 30% in size. Further: potency means the concentration at half of the fitted maximal effect. The settings on record: ER-beta-bla HEK293T viability, CellTiter-Glo luminescence, 16 h; series mostly up to 92.4 µM. Summed up:
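Steps: plate ER-beta-UAS-bla HEK293T cells, rest 6 hr; add compounds in DMSO; incubate 16 hr at 37C, 5% CO2; add FRET substrate 2 hr; add CellTiter-Glo, wait 30 min at room temperature; read luminescence.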
(In general: In qHTS, concentration-response curves come from the screen itself.)
As to `CCCCCOC(=O)CCCC`, the Potency entry is “inactive”.
On the same count and under the same terms, to `C1CCCC1` belongs “inactive”.
Same read-out and setting: to `CCCCCCCC/C=C\CCCCCCCCOCCO` belongs 28.2 µM (active).
For `Nc1c(Cl)cc(Cl)cc1Cl`, the Potency entry is “inactive”.
Same read-out and setting: with `Nc1ccc2cc(S(=O)(=O)O)cc(O)c2c1N=Nc1ccccc1C(F)(F)F` the entry was “inactive”; with `OCCCCCCCCCCCCBr`, “inactive”.
Still for that read-out and setting: to `COc1cc(-c2ccc(N=C=O)c(OC)c2)ccc1N=C=O` belongs “inactive”.
For `C[n+]1ccn(Cc2ccccc2)c1`, the Potency result is “inactive”.
Regarding `CSc1cnc(C)cn1`, the Potency result was “inactive”.
`Clc1ccccc1C(c1ccccc1)(c1ccccc1)n1ccnc1`: the Potency is 17.2 µM (active).
On the same count and under the same terms, with `CC(C)CCCCCCCCCCCCCCC(=O)O` the figure was 54.5 µM (active).
`O=C1c2ccccc2Cc2ccccc21`: the Potency entry is “inactive”.

Tested on in another assay: not listed separately
The assay is described as follows: qHTS assay to identify small molecule antagonists of the estrogen receptor beta (ER-beta) signaling pathway - cell viability counter screen (AID 1259382). Further: nearly all actives have a fitted effect of over 55% in size. Further: potency means the concentration at half of the fitted maximal effect. The settings on record: ER-beta-UAS-bla HEK293T viability, CellTiter-Glo luminescence, 16 h; series mostly up to 92.4 µM. In outline:
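Viability is scored by CellTiter-Glo luminescence (30 min, room temperature) in ER-beta-UAS-bla HEK293T wells already read for reporter fluorescence. Compound exposure lasts 16 hr at 37C alongside 1nM 17-beta-estradiol in charcoal-stripped serum medium.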
`O=C(OCC(COC(=O)c1ccccc1)(COC(=O)c1ccccc1)COC(=O)c1ccccc1)c1ccccc1`: the Potency result is “inactive”.
Turning to `Cc1cc(N)c(S(=O)(=O)O)cc1Cl`, the Potency result is “inactive”.
For `CCN(CC)CCNC(=O)c1c(C)[nH]c(/C=C2\C(=O)Nc3ccc(F)cc32)c1C`, the Potency was 11.9 µM (active).
Still for that read-out and setting: with `CC(C)(C)c1ccc(C(=O)CCCN2CCC(OC(c3ccccc3)c3ccccc3)CC2)cc1` the figure was 23.7 µM (active); with `O=c1cc(-c2ccc(O)cc2)oc2cc(O)cc(O)c12`, “inactive”; with `CO[Si](CCCNc1ccccc1)(OC)OC`, “inactive”.
For the compound `CCCCCCCCCCCC[N+](C)(C)CCCCCCCCCCCC`, the Potency is 21.7 µM (active).
Still for that read-out and setting: to `CCCCCCCC(=O)[O-].CCCCCCCC(=O)[O-].[Zn+2]` belongs “inactive”; to `C/C=C(\C)C(=O)OCc1ccccc1`, “inactive”; to `CCN(C(=O)c1cc(C)cc(OC[C@H](C)Nc2ccncc2)c1)C(C)C`, “inactive”.
Regarding `O=C(O)c1c(Cl)cccc1Cl`, the Potency result is “inactive”.
Same read-out and setting: with `CC(C)(C)c1ccc(C(=O)O)cc1` the entry was “inactive”.
As for `Cc1cccc(N(C)C(=S)Oc2ccc3c(c2)C2CCC3C2)c1` (configuration not stated), the Potency result was “inactive”.
For the compound `CCN(C(=O)N(CC)c1ccccc1)c1ccccc1`, the Potency entry was “inactive”.
With `CN(C)[C@@H]1C(=O)C(C(N)=O)=C(O)[C@@]2(O)C(=O)C3=C(O)c4c(O)cccc4C[C@H]3C[C@@H]12`, the Potency result is “inactive”.
As for `Oc1cccc2cc3cccc(O)c3c(O)c12`, the Potency entry is “inactive”.
Same read-out and setting: with `Oc1ccc2cc(SSc3ccc4cc(O)ccc4c3)ccc2c1` the entry was “inactive”; with `CCCCCOC(=O)CCCC`, “inactive”; with `C1CCCC1`, “inactive”.
Same read-out and setting: to `CCCC/C=C/CCCCO` belongs “inactive”; to `CCCCCCCC/C=C\CCCCCCCCOCCO`, 28.2 µM (active); to `Nc1c(Cl)cc(Cl)cc1Cl`, “inactive”.
Same read-out and setting: to `C/C=C1/C(=O)C[C@H]2[C@@H]3CCC4=CC(=O)CC[C@]4(C)[C@H]3CC[C@]12C` belongs “inactive”; to `Nc1ccc2cc(S(=O)(=O)O)cc(O)c2c1N=Nc1ccccc1C(F)(F)F`, “inactive”; to `COc1cccc(N)c1`, “inactive”.
For `OCCCCCCCCCCCCBr`, the Potency result was “inactive”.
On to `COc1cc(-c2ccc(N=C=O)c(OC)c2)ccc1N=C=O`, for which the Potency entry was “inactive”.
Still for that read-out and setting: to `C[n+]1ccn(Cc2ccccc2)c1` belongs “inactive”; to `CSc1cnc(C)cn1`, “inactive”.
As to `Clc1ccccc1C(c1ccccc1)(c1ccccc1)n1ccnc1`, the Potency was 15.4 µM (active).
With `CC(C)CCCCCCCCCCCCCCC(=O)O`, the Potency entry was “inactive”.
Still for that read-out and setting: to `CCC(Cl)C(Cl)C(Cl)CC(Cl)C(Cl)C(C)Cl` (configuration not stated) belongs “inactive”; to `O=C1c2ccccc2Cc2ccccc21`, “inactive”.

For the next assay, the target named is Estrogen receptor (Homo sapiens) (UniProt P03372). Description: qHTS assay to identify small molecule agonists of the estrogen receptor alpha (ER-alpha) signaling pathway in the presence of an antagonist (AID 1259383; calls by dose curve; further: top concentration of the series differs between compounds; nearly all actives have a fitted effect of over 15% in size). The settings on record: VM7Luc4E2 cells, ERE-luciferase, +ICI-182,780, 22 h; series mostly up to 92.4 µM. Summed up: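 Readout was ERE-driven luciferase luminescence in VM7Luc4E2 cells, which express full-length ER-alpha endogenously. Compounds were tested at 15 concentrations for 22hr alongside 10.0nM ICI-182,780 (final concentration).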
Sequence of Estrogen receptor (Homo sapiens) (P03372 whole entry, looked up): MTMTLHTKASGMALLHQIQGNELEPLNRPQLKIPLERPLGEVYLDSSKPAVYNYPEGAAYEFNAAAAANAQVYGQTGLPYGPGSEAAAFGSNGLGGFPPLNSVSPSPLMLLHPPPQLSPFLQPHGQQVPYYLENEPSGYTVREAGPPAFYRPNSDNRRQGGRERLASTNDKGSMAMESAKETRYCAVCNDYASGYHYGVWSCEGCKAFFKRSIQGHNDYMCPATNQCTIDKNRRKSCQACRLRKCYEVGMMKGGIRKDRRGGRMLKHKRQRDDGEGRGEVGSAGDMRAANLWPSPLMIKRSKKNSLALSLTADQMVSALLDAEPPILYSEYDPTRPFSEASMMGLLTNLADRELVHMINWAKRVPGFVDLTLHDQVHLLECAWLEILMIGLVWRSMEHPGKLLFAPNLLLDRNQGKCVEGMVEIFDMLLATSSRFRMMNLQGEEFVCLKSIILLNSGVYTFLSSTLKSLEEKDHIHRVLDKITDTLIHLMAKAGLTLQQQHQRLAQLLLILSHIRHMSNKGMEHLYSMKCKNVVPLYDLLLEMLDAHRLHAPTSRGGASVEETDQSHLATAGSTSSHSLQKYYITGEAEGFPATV
`C=C(C)C(=O)OCC(O)COc1ccc(C(C)(C)c2ccc(OCC(O)COC(=O)C(=C)C)cc2)cc1` (configuration not stated): the Potency entry was “inactive”.
Still for that read-out and setting: with `CCCCCCCCCCCC[N+](C)(C)CCCCCCCCCCCC` the entry was “inactive”; with `CCCCCCCC(=O)[O-].CCCCCCCC(=O)[O-].[Zn+2]`, “inactive”; with `Cc1cccc(N(C)C(=S)Oc2ccc3c(c2)C2CCC3C2)c1` (configuration not stated), “inactive”.
`O=C(Nc1cccc(Cl)c1)OCC#CCCl`: the Potency result was “inactive”.
`CN(C)[C@@H]1C(=O)C(C(N)=O)=C(O)[C@@]2(O)C(=O)C3=C(O)c4c(O)cccc4C[C@H]3C[C@@H]12`: the Potency entry was “inactive”.
Same read-out and setting: with `CCCCCOC(=O)CCCC` the entry was “inactive”; with `CCCCCCCC/C=C\CCCCCCCCOCCO`, “inactive”; with `C[n+]1ccn(Cc2ccccc2)c1`, “inactive”.
`CSc1cnc(C)cn1`: the Potency entry was “inactive”.
The same measure, in the same setting: to `Clc1ccccc1C(c1ccccc1)(c1ccccc1)n1ccnc1` belongs “inactive”.
On the same count and under the same terms, with `O=C1c2ccccc2Cc2ccccc21` the entry was “inactive”.

Tested on in a further assay: not listed separately
Description: qHTS assay to identify small molecule agonists or antagonists of the thyroid stimulating hormone receptor (TSHR) signaling pathway - wild type cell line counter screen (AID 1259384; calls by dose curve). The settings on record: HEK293 wild type, cAMP HTRF counter-screen, active compounds read high; series mostly up to 92.4 µM. Summed up: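 Wild-type HEK293 cells were plated 18 h at 37 C/5% CO2, pin-dosed with compound plus Ro20-1724 medium, held 30 min at room temperature, then given cAMP-d2 and anti-cAMP-cryptate; fluorescence was read after 1 h. Fifteen concentrations, triplicate.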
As to `O=C(OCC(COC(=O)c1ccccc1)(COC(=O)c1ccccc1)COC(=O)c1ccccc1)c1ccccc1`, the call was inactive.
On to `Cc1cc(N)c(S(=O)(=O)O)cc1Cl`, for which the call was inactive.
Still for that read-out and setting: with `CC(C)(C)c1ccc(C(=O)CCCN2CCC(OC(c3ccccc3)c3ccccc3)CC2)cc1` the entry was “inactive”.
Still for that read-out and setting: with `O=c1cc(-c2ccc(O)cc2)oc2cc(O)cc(O)c12` the entry was “inactive”; with `CO[Si](CCCNc1ccccc1)(OC)OC`, “inactive”.
On the same count and under the same terms, to `C=C(C)C(=O)OCC(O)COc1ccc(C(C)(C)c2ccc(OCC(O)COC(=O)C(=C)C)cc2)cc1` (configuration not stated) belongs “inactive”; to `CCCCCCCCCCCC[N+](C)(C)CCCCCCCCCCCC`, “inactive”.
For `C/C=C(\C)C(=O)OCc1ccccc1`, the call was inactive.
Consider `CCN(C(=O)c1cc(C)cc(OC[C@H](C)Nc2ccncc2)c1)C(C)C`, for which the compound was called inactive.
Consider `O=C(O)c1c(Cl)cccc1Cl`, for which the outcome was inactive.
Still for that read-out and setting: to `CC(C)(C)c1ccc(C(=O)O)cc1` belongs “inactive”; to `Cc1cccc(N(C)C(=S)Oc2ccc3c(c2)C2CCC3C2)c1` (configuration not stated), “inactive”; to `CCN(C(=O)N(CC)c1ccccc1)c1ccccc1`, “inactive”.
The same measure, in the same setting: to `O=C(Nc1cccc(Cl)c1)OCC#CCCl` belongs “inactive”.
Take `CN(C)[C@@H]1C(=O)C(C(N)=O)=C(O)[C@@]2(O)C(=O)C3=C(O)c4c(O)cccc4C[C@H]3C[C@@H]12`: the outcome was inactive.
On the same count and under the same terms, to `Oc1cccc2cc3cccc(O)c3c(O)c12` belongs “inactive”; to `Oc1ccc2cc(SSc3ccc4cc(O)ccc4c3)ccc2c1`, “inactive”.
Consider `CCCCCOC(=O)CCCC`, for which the result was inactive.
`C1CCCC1`: the outcome was inactive.
Same read-out and setting: to `CCCC/C=C/CCCCO` belongs “inactive”; to `CCCCCCCC/C=C\CCCCCCCCOCCO`, “inactive”; to `Nc1c(Cl)cc(Cl)cc1Cl`, “inactive”.
The same measure, in the same setting: with `COc1cccc(N)c1` the entry was “inactive”.
On to `OCCCCCCCCCCCCBr`, for which the call was inactive.
For the compound `[Cl][Au]([Cl])[Cl]`, the result was inactive.
On to `C[n+]1ccn(Cc2ccccc2)c1`, for which the compound was classed as inactive.
On to `CSc1cnc(C)cn1`, for which the compound was classed as inactive.
Turning to `Clc1ccccc1C(c1ccccc1)(c1ccccc1)n1ccnc1`, the compound was called inactive.
As for `CCC(Cl)C(Cl)C(Cl)CC(Cl)C(Cl)C(C)Cl` (configuration not stated), the compound was called inactive.
Still for that read-out and setting: to `O=C1c2ccccc2Cc2ccccc21` belongs “inactive”.

Values taken from PubChem BioAssay (Tox21).
